Binding signal data for 30 sequences are collected here from PMC9838217, “Structure of SALL4 zinc finger domain reveals link between AT-rich DNA binding and Okihiro syndrome”.

Changes are numbered by the printed parent chain.

Holding throughout (assay): HT-SELEX; high values mean tight binding
What all share (details): protein: recombinant; vector His6-GST; dsDNA, one strand shown

The target in one assay is T1, SALL4 ZFC4 WT (HT-SELEX) (Mus musculus, UniProt Q8BX22 870-940).
T1 sequence: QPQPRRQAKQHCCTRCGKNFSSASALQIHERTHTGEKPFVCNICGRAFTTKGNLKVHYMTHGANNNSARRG
A digest of the protocol: (§1)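 Purified recombinant mouse SALL4 zinc finger cluster 4 (residues 870–940, 1 µg) was incubated with library DNA (1.5 µg first cycle, 200 ng later) in 100 µl of 10 mM Tris–HCl pH 7.5, 50 mM NaCl, poly(dI-dC) and DTT for 10 min at room temperature, with Ni2+ bead capture and reselection for up to 6 cycles in triplicate. MiSeq reads were scanned for 6-mers. Binding signal is each canonical k-mer's read fraction as fold change relative to the initial random library.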

In assay [1] the target is T2, SALL4 ZFC4 R900W (HT-SELEX) (Mus musculus, UniProt Q8BX22 870-940, R900W).
T2 sequence: T1 sequence with R31W
A digest of the protocol: as §1

The target of assay [2] is T3, SALL4 ZFC4 G921D (HT-SELEX) (Mus musculus, UniProt Q8BX22 870-940, G921D).
T3 sequence: T1 sequence with G52D
A digest of the protocol: as §1

Regarding ACAGGG, the binding signal with SALL4 ZFC4 WT (HT-SELEX) was 0.493 ± 0.038 fold-change vs cycle 0; in assay [1], 0.569 ± 0.0399 fold-change vs cycle 0; in assay [2], 0.639 ± 0.0358 fold-change vs cycle 0.
The matching figures for CGAAAG: 0.614 ± 0.0288 fold-change vs cycle 0, 0.735 ± 0.037 fold-change vs cycle 0 and 0.79 ± 0.0572 fold-change vs cycle 0.
In the case of CACTCC, the values for the binding signal (with SALL4 ZFC4 WT (HT-SELEX); in assay [1]; in assay [2]) were 0.513 ± 0.0257 fold-change vs cycle 0, 0.603 ± 0.0288 fold-change vs cycle 0 and 0.684 ± 0.0287 fold-change vs cycle 0, respectively.
The matching figures for CTCGGA: 0.396 ± 0.0242 fold-change vs cycle 0, 0.468 ± 0.0145 fold-change vs cycle 0 and 0.589 ± 0.0706 fold-change vs cycle 0.
The matching figures for GCTTAC: 0.774 ± 0.0137 fold-change vs cycle 0, 0.852 ± 0.0208 fold-change vs cycle 0 and 0.908 ± 0.0208 fold-change vs cycle 0.
The matching figures for ACCCTC: 0.489 ± 0.00987 fold-change vs cycle 0, 0.562 ± 0.0409 fold-change vs cycle 0 and 0.66 ± 0.0504 fold-change vs cycle 0.
Regarding ATCCAT, the figures for the binding signal (with SALL4 ZFC4 WT (HT-SELEX); in assay [1]; in assay [2]) were 1.62 ± 0.0994 fold-change vs cycle 0, 1.54 ± 0.0869 fold-change vs cycle 0 and 1.44 ± 0.0984 fold-change vs cycle 0, respectively.
The matching figures for TTCCAA: 1.24 ± 0.0535 fold-change vs cycle 0, 1.32 ± 0.0456 fold-change vs cycle 0 and 1.29 ± 0.0721 fold-change vs cycle 0.
The matching figures for CACACA: 0.666 ± 0.03 fold-change vs cycle 0, 0.777 ± 0.0199 fold-change vs cycle 0 and 0.826 ± 0.0389 fold-change vs cycle 0.
Take ACCTAG: the values for the binding signal (with SALL4 ZFC4 WT (HT-SELEX); in assay [1]; in assay [2]) were 0.875 ± 0.0697 fold-change vs cycle 0, 0.986 ± 0.0422 fold-change vs cycle 0 and 1.04 ± 0.0407 fold-change vs cycle 0, respectively.
The matching figures for ATACAT: 2.32 ± 0.0956 fold-change vs cycle 0, 2.02 ± 0.0564 fold-change vs cycle 0 and 1.83 ± 0.109 fold-change vs cycle 0.
CACCGA: the results for the binding signal (with SALL4 ZFC4 WT (HT-SELEX); in assay [1]; in assay [2]) were 0.338 ± 0.00929 fold-change vs cycle 0, 0.392 ± 0.0114 fold-change vs cycle 0 and 0.523 ± 0.056 fold-change vs cycle 0, respectively.
Consider AACACA, for which the values for the binding signal (in the assay with SALL4 ZFC4 WT (HT-SELEX); in assay [1]; in assay [2]) were 1.18 ± 0.0535 fold-change vs cycle 0, 1.29 ± 0.058 fold-change vs cycle 0 and 1.27 ± 0.0417 fold-change vs cycle 0, respectively.
Turning to AGCAAT, the binding signal is 1.19 ± 0.0605 fold-change vs cycle 0 with SALL4 ZFC4 WT (HT-SELEX), 1.21 ± 0.0474 fold-change vs cycle 0 in assay [1] and 1.25 ± 0.111 fold-change vs cycle 0 in assay [2].
Take TAGAAA: the values for the binding signal (with SALL4 ZFC4 WT (HT-SELEX); in assay [1]; in assay [2]) were 2.03 ± 0.103 fold-change vs cycle 0, 1.91 ± 0.061 fold-change vs cycle 0 and 1.69 ± 0.141 fold-change vs cycle 0, respectively.
On to AATAAA, for which the results for the binding signal (in the assay with SALL4 ZFC4 WT (HT-SELEX); in assay [1]; in assay [2]) were 3.71 ± 0.274 fold-change vs cycle 0, 2.68 ± 0.197 fold-change vs cycle 0 and 2.21 ± 0.297 fold-change vs cycle 0, respectively.
On to GAGTCC, for which the binding signal was 0.481 ± 0.0188 fold-change vs cycle 0 with SALL4 ZFC4 WT (HT-SELEX), 0.549 ± 0.0274 fold-change vs cycle 0 in assay [1] and 0.669 ± 0.013 fold-change vs cycle 0 in assay [2].
As for AGATTG, the binding signal in the assay with SALL4 ZFC4 WT (HT-SELEX) turned out to be 1.29 ± 0.0269 fold-change vs cycle 0; in assay [1], 1.41 ± 0.0315 fold-change vs cycle 0; in assay [2], 1.38 ± 0.0773 fold-change vs cycle 0.
As for TAATAA, the binding signal is 5.02 ± 0.619 fold-change vs cycle 0 with SALL4 ZFC4 WT (HT-SELEX), 2.78 ± 0.312 fold-change vs cycle 0 in assay [1] and 2.32 ± 0.357 fold-change vs cycle 0 in assay [2].
With AACTTG, the binding signal was 1.21 ± 0.0551 fold-change vs cycle 0 in the assay with SALL4 ZFC4 WT (HT-SELEX), 1.34 ± 0.0813 fold-change vs cycle 0 in assay [1] and 1.29 ± 0.0625 fold-change vs cycle 0 in assay [2].
The matching figures for AAGTTG: 1.18 ± 0.062 fold-change vs cycle 0, 1.32 ± 0.0296 fold-change vs cycle 0 and 1.29 ± 0.0737 fold-change vs cycle 0.
Take CAGTAC: the binding signal in the assay with SALL4 ZFC4 WT (HT-SELEX) was 0.772 ± 0.0398 fold-change vs cycle 0; in assay [1], 0.92 ± 0.0398 fold-change vs cycle 0; in assay [2], 0.957 ± 0.0386 fold-change vs cycle 0.
On to CAATAA, for which the binding signal is 2.18 ± 0.182 fold-change vs cycle 0 with SALL4 ZFC4 WT (HT-SELEX), 1.91 ± 0.101 fold-change vs cycle 0 in assay [1] and 1.73 ± 0.173 fold-change vs cycle 0 in assay [2].
With GGTAAA, the figures for the binding signal (in the assay with SALL4 ZFC4 WT (HT-SELEX); in assay [1]; in assay [2]) were 1.19 ± 0.0123 fold-change vs cycle 0, 1.3 ± 0.0352 fold-change vs cycle 0 and 1.23 ± 0.0522 fold-change vs cycle 0, respectively.
With CTAGCA, the binding signal worked out at 0.695 ± 0.0294 fold-change vs cycle 0 in the assay with SALL4 ZFC4 WT (HT-SELEX), 0.782 ± 0.0282 fold-change vs cycle 0 in assay [1] and 0.86 ± 0.0269 fold-change vs cycle 0 in assay [2].
Regarding CTATAA, the figures for the binding signal (with SALL4 ZFC4 WT (HT-SELEX); in assay [1]; in assay [2]) were 2.19 ± 0.104 fold-change vs cycle 0, 1.95 ± 0.0822 fold-change vs cycle 0 and 1.74 ± 0.119 fold-change vs cycle 0, respectively.
For ATTACA, the binding signal with SALL4 ZFC4 WT (HT-SELEX) came to 2.21 ± 0.144 fold-change vs cycle 0; in assay [1], 2.06 ± 0.11 fold-change vs cycle 0; in assay [2], 1.82 ± 0.177 fold-change vs cycle 0.
In the case of CACATG, the binding signal with SALL4 ZFC4 WT (HT-SELEX) is 0.752 ± 0.0217 fold-change vs cycle 0; in assay [1], 0.8671 ± 0.00649 fold-change vs cycle 0; in assay [2] it was 0.925 ± 0.0436 fold-change vs cycle 0.
The matching figures for GTCTGA: 0.754 ± 0.0534 fold-change vs cycle 0, 0.884 ± 0.0322 fold-change vs cycle 0 and 0.945 ± 0.0454 fold-change vs cycle 0.
The matching figures for ATATTC: 2.62 ± 0.255 fold-change vs cycle 0, 1.95 ± 0.1 fold-change vs cycle 0 and 1.78 ± 0.19 fold-change vs cycle 0.
